Results on 24 compounds are retold here after PubChem BioAssay (NCI).

Values joined by “and” are separate entries in the source; they are usually repeats but may differ in a detail not shown here. Identical values can stand only once. About 83,000 compounds went through this panel and 20% of them were active in at least one assay; those are over-represented in the sample as a whole.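 Note: values are percent growth. 100 is the growth of untreated cells, values between 100 and 0 indicate rising inhibition; between -100 and 0 indicates cell death.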 Active and inactive are the calls of the source. The calls were made as follows: active = growth percent below 10; inactive = the rest.

Some test systems named below: UACC-62 melanoma; TK-10 renal; CAKI-1 renal; MOLT-4 leukemia.
Test in all cases: NCI-60 one-dose screen, 48 h (100 = growth as untreated, 0 = no growth, -100 = all killed)
Common to all, as to conditions: 10 µM unless noted

For `COC(=O)c1ccc(CCc2cc(O)c(Br)cc2O)cc1`, the growth was -96.8% [100 µM] (active) and -100% [100 µM] (active) in the assay with UACC-62 melanoma; -97.6% [100 µM] (active) and -100% [100 µM] (active) in the assay on TK-10 renal.

As for `CC(C)C1OC23CCCCC2C(C#N)(C#N)C1(C#N)C(=N)O3` (stereo not given), the growth in the assay on UACC-62 melanoma is -2.68% [100 µM] (active); in the assay with TK-10 renal it was 39.7% [100 µM] (inactive).

Consider `CC(=O)O[C@@H]1C[C@@]2(C)[C@@H]3CC=C4[C@@H](C[C@H](O)C(=O)C4(C)C)[C@]3(C)C(=O)C[C@]2(C)[C@H]1[C@@](C)(O)C(=O)/C=C/C(C)(C)OC(C)=O`, for which the growth is -64.4% [100 µM] (active) and -99.7% [100 µM] (active) in the assay on UACC-62 melanoma; -62% [100 µM] (active) and -91% [100 µM] (active) with TK-10 renal.

Regarding `COc1c2c(c(OC)c3c1c(=O)c1ccccc1n3C)OCO2`, the growth with UACC-62 melanoma is -0.25% [100 µM] (active); in the assay on TK-10 renal it was 54.2% [100 µM] (inactive).

Turning to `O=c1[nH]c(=O)n(C2CC(O)C(CO)O2)cc1Br` (stereo not given), the growth was 72.2% [100 µM] (inactive) and 19.1% [100 µM] (inactive) in the assay on UACC-62 melanoma; 67.2% [100 µM] (inactive) and 21% [100 µM] (inactive) in the assay with TK-10 renal.

As for `C=C1C(=O)OC2/C=C(\CO)C(OC(C)=O)CC(O)/C(C)=C/C(OC(=O)C(C)CC)C12` (stereo not given), the growth in the assay with UACC-62 melanoma was -85.5% [100 µM] (active) and -98.8% [100 µM] (active); in the assay with TK-10 renal, -36.1% [100 µM] (active) and -92% [100 µM] (active).

As for `CCC/C(Cl)=N\OC(=O)Nc1ccc(F)cc1`, the growth with UACC-62 melanoma is -93.4% [100 µM] (active) and -100% [100 µM] (active); in the assay on TK-10 renal, -100% [100 µM] (active).

Turning to `CCCn1c2c(c3ccccc3c1=O)C(=O)c1ccccc1-2`, the growth was 63.1% [100 µM] (inactive) and 8.48% [100 µM] (active) with UACC-62 melanoma; 88% [100 µM] (inactive) and 22.3% [100 µM] (inactive) in the assay with TK-10 renal.

`CC(O)c1cc2c(s1)C(=O)c1c(C(C)O)csc1C2=O` (stereo not given): the growth in the assay on UACC-62 melanoma was -61.9% [100 µM] (active) and -94.6% [100 µM] (active); with TK-10 renal, -20.6% [100 µM] (active) and -88.8% [100 µM] (active).

`CN(C)CCNc1ccc(NCC[N+](C)(C)Cc2ccc([N+](=O)[O-])cc2)c2c1C(=O)c1ccccc1C2=O`: the growth in the assay on UACC-62 melanoma was 37.1% [25 µM] (inactive) and 1.14% [25 µM] (active); with TK-10 renal it was 36.4% [25 µM] (inactive) and 2.65% [25 µM] (active).

Consider `NNC1=N/C(=C\c2ccco2)C(Cl)=N1`, for which the growth was 10.8% [100 µM] (inactive) and -100% [100 µM] (active) with UACC-62 melanoma; 67% [100 µM] (inactive) and 2.87% [100 µM] (active) with TK-10 renal.

For `Cc1c2c(c(O)c3c(O)cccc13)C(=O)C1(O)C(O)=C(C(=O)NCNc3ccc(C(N)=O)cn3)C(=O)C(N(C)C)C1C2` (stereo not given), the growth is -54.4% [100 µM] (active) and -74.8% [100 µM] (active) in the assay on UACC-62 melanoma; -70% [100 µM] (active) and -74.7% [100 µM] (active) with TK-10 renal.

Take `COc1cc([N+](=O)[O-])c(OC)c2c(Nc3ccc(S(=O)(=O)O)c4cc(S(=O)(=O)O)cc(S(=O)(=O)O)c34)cc(C)nc12`: the growth in the assay with UACC-62 melanoma is -91% [100 µM] (active) and -100% [100 µM] (active); with TK-10 renal, -99.9% [100 µM] (active) and -100% [100 µM] (active).

Consider `CC(=O)c1cc2c(s1)C(=O)c1scc(C(C)=O)c1C2=O`, for which the growth with UACC-62 melanoma is -37.8% [100 µM] (active) and -81.8% [100 µM] (active); with TK-10 renal it was -9.55% [100 µM] (active) and -86% [100 µM] (active).

`CC(=O)OCC1O[C@@H]([S-])C(OC(C)=O)[C@H](OC(C)=O)[C@@H]1OC(C)=O.[Au+].c1ccc(CN2[CH-]N(Cc3ccccc3)C(c3ccccc3)=C2c2ccccc2)cc1`: in the assay on CAKI-1 renal, the growth is 49.9% (inactive).

In the case of `CC(=O)OCC1OC([S-])C(OC(C)=O)C(OC(C)=O)C1OC(C)=O.[Au+].c1ccc(CN2[CH-]N(Cc3ccccc3)C(c3ccccc3)=C2c2ccccc2)cc1`, the growth in the assay with CAKI-1 renal is 1.53% [4.75 µM] (active).

For the compound `CC(C)=CCC/C(C)=C/CC/C(C)=C/CSc1ccc(Cl)cc1C(=O)O`, the growth with UACC-62 melanoma is -72.3% [100 µM] (active) and 10.4% [100 µM] (inactive); in the assay with TK-10 renal it was -67.3% [100 µM] (active) and 28.4% [100 µM] (inactive).

For `CC1OC(OC2C(O[C@H]3CC[C@@]4(C)C(=CC[C@H]5[C@@H]6C[C@@H]7O[C@]8(CC[C@H](C)CN8)[C@@H](C)[C@@H]7[C@@]6(C)CC[C@@H]54)C3)OC(CO)C(O)C2OC2OC(CO)C(O)C(O)C2O)C(O)C(O)C1O` (stereo not given in full), the growth in the assay with UACC-62 melanoma was 96.6% [100 µM] (inactive) and -100% [100 µM] (active); in the assay with TK-10 renal, 95.2% [100 µM] (inactive) and -95% [100 µM] (active).

Regarding `Oc1ccc(/C=C/c2cc(O)cc3c2C(c2cc(O)cc(O)c2)C(c2ccc(O)c(O)c2)O3)cc1` (stereo not given), the growth in the assay on UACC-62 melanoma is -57.3% [100 µM] (active) and -23.7% [100 µM] (active); with TK-10 renal, -15.5% [100 µM] (active) and -12.5% [100 µM] (active).

With `NC(=O)c1c(Br)c(Br)c(Br)c(Br)c1C(=O)O` (tested in a mixture with another compound), the growth with MOLT-4 leukemia is 53% (inactive).

With `CCOC(=O)C1(C#N)C(=O)c2cc[n+](CC[n+]3ccc4c(c3)C(=O)C(C#N)(C(=O)OCC)C4=O)cc2C1=O` (stereo not given), the growth in the assay on UACC-62 melanoma is 66.6% [100 µM] (inactive) and 29.5% [100 µM] (inactive); in the assay with TK-10 renal it was 141% [100 µM] (inactive) and 101% [100 µM] (inactive).

On to `COc1ccc(C2=C(N)c3ccccc3C2=O)cc1`, for which the growth in the assay with UACC-62 melanoma was 44.1% [100 µM] (inactive) and 22.1% [100 µM] (inactive); in the assay on TK-10 renal, 79.7% [100 µM] (inactive) and -100% [100 µM] (active).

Regarding `O=C1N(c2ccccc2)N=C2c3ccncc3C3=NN(c4ccccc4)C(=O)C123` (stereo not given), the growth was 59.9% [100 µM] (inactive) and 10.7% [100 µM] (inactive) in the assay on UACC-62 melanoma; 70.4% [100 µM] (inactive) and -59.4% [100 µM] (active) in the assay with TK-10 renal.

Regarding `N#Cc1cnn2c1n[n+]([O-])c1ccc(Cl)cc12`, the growth with UACC-62 melanoma is -91.7% [100 µM] (active) and -100% [100 µM] (active); with TK-10 renal it was 98.1% [100 µM] (inactive) and -100% [100 µM] (active).
